Assay outcomes (PubChem)
Giardia FBPA inh = Giardia lamblia aldolase inhibition | A8B2U2 | actives 0.71% (n = 290,000) | purified Giardia FBPA | Potency, µM (top dose mostly 59.6 µM), for the others: at the highest dose activity, negative = inhibition, most hits filed as inhibitors | AID 2451; note: potency is the fitted concentration of half-maximal effect; % is set by controls: 0 for no effect and ±100 for the full control effect; nearly all actives have a fitted effect of over 55% in size
Target sequence (A8B2U2 whole entry, looked up): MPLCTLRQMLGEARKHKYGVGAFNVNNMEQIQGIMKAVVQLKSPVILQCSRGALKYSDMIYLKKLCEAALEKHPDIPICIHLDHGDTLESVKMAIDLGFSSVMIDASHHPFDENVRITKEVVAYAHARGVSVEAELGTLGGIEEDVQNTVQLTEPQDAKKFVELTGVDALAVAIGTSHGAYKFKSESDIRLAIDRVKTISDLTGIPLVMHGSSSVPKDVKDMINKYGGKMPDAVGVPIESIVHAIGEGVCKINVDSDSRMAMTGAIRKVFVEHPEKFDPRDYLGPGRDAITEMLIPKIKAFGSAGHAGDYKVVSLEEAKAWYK
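Giardia FBPA (40 nM reagent) was preincubated 10 min at RT with compound (up to 57.5 uM final), then substrate plus GAPDH/TPI/NAD/arsenate coupling system with diaphorase/resazurin was added; resorufin fluorescence (525/598 nm) was read after 20 min.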
CHX counter = counter-screen hit for Shiga toxin inhibitors, cycloheximide; cell reporter, cycloheximide protein synthesis inhibition counterscreen; max response, %; actives 12% (n = 300,000); in the data active = max response mostly above about 13%, no sharp cut-off; inactive = mostly below about 14%; note: read at 38.3 µM for the half of the compounds with a filed dose; 0% is about no effect
NS1 function inh = inhibitors of influenza NS1 protein function; Potency, µM (top dose mostly 46.1 µM), for the others: at the top dose activity, positive = more growth; actives 0.4% (n = 270,000); AID 2326; calls by dose curve; note: potency is the fitted concentration of half-maximal effect; actives are rising curves; nearly all actives have a fitted effect of over 50% in size
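S. cerevisiae expressing influenza A NS1, grown in glucose, washed, then diluted 1:100 into pH 6.0 -URA galactose medium with 23 nl compound. Growth recovery read as OD600; NS1-free strain serves as control.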
Pf growth 48h = inhibits P. falciparum growth in the first generation, 48 h; P. falciparum luciferase growth in erythrocytes, 48 h; Potency, µM (titrated, usually from 28.7 µM), for inactives: at the highest dose activity change, negative = inhibition, hits mostly inhibitors; actives 5.9% (n = 310,000); AID 504832; note: potency is the fitted concentration of half-maximal effect; % is set by controls: 0 for no effect and ±100 for the full control effect
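In quantitative HTS format, infected erythrocytes bearing luciferase-reporter parasites were treated for a single generation at 37 C. Luminescence after adding detection reagent served as the growth measure.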
Pf growth 96h = inhibits malaria parasite growth, 96 h; P. falciparum luciferase reporter growth, 96 h; Potency, µM (doses to about 28.7 µM), without a hit: top-dose activity change, negative = inhibition, hits mostly inhibitors; actives 6.9% (n = 320,000); note: potency is the fitted concentration of half-maximal effect; % is set by controls: 0 for no effect and ±100 for the full control effect
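Luminescence readout: decreased luciferase signal marks inhibited growth of reporter-expressing P. falciparum in infected red cells (2% hematocrit, 0.05% parasitemia final), exposed to compound two generations (96 h, 37 C, 5% CO2).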
Shiga toxin inh = inhibitors of Shiga toxin in Vero cells | Vero cells, Shiga toxin protein synthesis inhibition reporter | inhibition, % at 38.7 µM | actives 9.2% (n = 290,000); in the data active = inhibition mostly above about 28%, no sharp cut-off; inactive = mostly below about 43%; note: 0% is about no effect
* = called active by the depositor; i = inactive; u = inconclusive; x = no result given; [ ] = remark or other dose. In the library only some 21% were active in any assay of this set; here they are far more common. Unless noted, calls come from the whole dose curve; as a rule, active = well fitted curve in the direction sought with a large enough effect; inconclusive = small, poorly fitted or top-dose-only effect, or another doubt; inactive = no such curve, though single readings can be large; an effect the other way counts as inactive or inconclusive.

SMILES	Giardia FBPA inh	CHX counter	NS1 function inh	Pf growth 48h	Pf growth 96h	Shiga toxin inh
Cc1cc(C(C)(C)C)ccc1OCCN1CCCC1	-20%	-3	-1%	x	u	-24
CCCCCCCNC(=O)COc1ccc2c(c1)C(=O)CC(C)(C)O2	1%	-1	-105%	x	u	-5
Nn1cc(-c2ccccc2)nc1SCC(=O)N1CCN(S(=O)(=O)c2ccc3ccccc3c2)CC1	0%	-2	-9%	9.3µM*	x	-16
CCOC(=O)c1c(NC(=O)C(C)N2CCN(C(=O)c3ccco3)CC2)sc2c1CCCC2 (stereo not given)	-9%	19*	25%	x	u	29
C[C@@H](C(=O)Nc1ccc2ccccc2c1)[C@H]1C[C@]1(C)[C@H](NS(=O)(=O)c1ccc(-c2ccccc2)cc1)c1ccccc1	-7%	8	u	12µM*	8.3µM*	7
COc1ccc(NC(=O)c2ccccc2NC(=O)COc2ccccc2)cc1	-1%	-3	2%	-10%	35%	2
CN(C)S(=O)(=O)c1cccc(C(=O)Nc2cc(Cl)ccc2O)c1	-10%	40*	-57%	u	-28%	34
Cc1ccc(N(C(=O)c2csnn2)C(C(=O)NCc2ccccc2)c2cccnc2)cc1 (stereo not given)	6%	4	7%	u	20%	-7
Cc1ccc(S(=O)(=O)NCC(c2ccco2)S(=O)(=O)c2ccccc2)cc1 (stereo not given)	x	x	x	-23%	u	x
O=C(Nc1ccc(Cl)c(S(=O)(=O)N2CCOCC2)c1)c1ccccn1	-13%	1	1%	-20%	-24%	23
c1ccc(-n2ncc3c(NCc4ccco4)ncnc32)cc1	-23%	53*	-5%	207%	x	85*
O=C(NCc1ccccc1)C(=O)Nc1nc(C23CC4CC(CC(C4)C2)C3)cs1	8%	-2	2%	u	-29%	-3
O=C(c1cc2ccccc2oc1=O)N1CCN(c2ccccn2)CC1	1%	-1	0%	0%	x	2
Cc1ccc(-c2cc3ccccc3nc2N)cc1	-3%	18*	-4%	-14%[0.00184 µM]	-2%	71*
O=C(COC(=O)C1CCCC1)NCc1ccc(Cl)cc1	4%	-3	x	26%	48%	-5
CN(C)S(=O)(=O)c1ccc(C(=O)OCc2ccc(C#N)cc2)cc1	0%	-3	-14%	1%	x	-3
COc1cccc(-n2c(SCC(=O)Nc3nccs3)nnc2-c2ccoc2C)c1	3%	7	-24%	8.3µM*	145%	14
Cc1ccnc(N/N=C/c2ccco2)n1	u	41*	-1%	x	91%	47
Cc1cccc(C)c1Nc1nnc(SCc2nc3ccccc3s2)s1	10%	50*	14%	110%	0%	69
Cc1ccc(C(=O)COC(=O)Cc2ccccc2)cc1	-11%	46*	-6%	10%	-31%	77*
CC(=O)OCC1OC(c2cc(C)cc(C)c2)C=CC1OC(C)=O (stereo not given)	-1%[12.9 µM]	x	x	x	x	x
CCc1noc(C)c1C(=O)Nc1nc(-c2ccc(OC)c(OC)c2)cs1	x	x	x	u	10µM*	x
O=C(Nc1cccc(NC(=O)c2ccc(-c3ccc(Br)cc3)o2)c1)c1ccco1	-1%	38*	22%	9.3µM*	u	92*
O=C(Nc1ccc([N+](=O)[O-])cc1)c1cncc(Br)c1	-1%	13	-4%	u	-8%	23
CCCC(=O)Nc1cccc(-c2nc3ccccc3o2)c1	0%	26*	4%	42%	x	33
SMILES	Giardia FBPA inh	CHX counter	NS1 function inh	Pf growth 48h	Pf growth 96h	Shiga toxin inh
Cn1nc(-c2ccccc2)cc1NC(=O)c1ccc(Cl)cc1	x	x	x	1%	63%	x
CCc1c(C)nc2cc(-c3ccc(OC)c(OC)c3)nn2c1N1CCC(C)CC1	x	12	3%	7.4µM*	44%	132
Cc1ccc(C)c(N2CCN(C(=O)c3ccc(Cn4c(=S)[nH]c5ccc(N6CCOCC6)cc5c4=O)cc3)CC2)c1	-11%	24	x	2.6µM*	4.1µM*	34
Cc1ccc(C(=O)NCC(=O)O)o1	1%	5	x	13%	22%	-11
COc1cc(NC(=O)c2cnc(N)s2)cc(C(=O)Nc2cccc(C(F)(F)F)c2)c1	2%	-4	10%	2.6µM*	3.3µM*	-2
O=C(N/C(=C\c1cccs1)C(=O)N1CCCCCC1)c1ccccc1	5%	-1	-2%	u	9.3µM*	-17
CC(C)C[C@H](NC(=O)N1CCCCCC1)C(=O)O	3%	-3	2%	-3%	26%	-3
CC(C)(C#CC(=O)O)OOC(c1ccccc1)(c1ccccc1)c1ccccc1	-3%	-3	8%	12µM*	8.3µM*	-5
CC1CCc2nn(CC(=O)N3CCc4ccccc43)cc2C1 (stereo not given)	-1%	-4	-5%	x	10µM*	-4
CC(=O)c1c(C)[nH]c(C(=O)Nc2ccc(Cl)cc2)c1C	-4%	41*	-11%	u	-20%	62*
Cc1ccc(NC2c3ncccc3C(=O)N2C2CCCCC2)cc1 (stereo not given)	2%	5	-3%	-28%	u	5
CC(C)(C)c1ccc(C(=O)Nc2ccccc2Cl)cc1	-10%	19	x	i	i	50*
CCCCC(=O)Nc1ccc(C(=O)NNC(=O)CCc2ccccc2)cc1	3%	7	-3%	0%	32%	12
O=C1C2C3C=CC(CC3)C2C(=O)N1/N=C/c1ccccc1O (stereo not given)	-3%	20*	-14%	22%	30%	28
Cn1c(=O)c(NCCO)c2c3c(cccc31)C(=O)c1ccccc1-2	-4%	-4	-29%	23%	-8%	-5
COc1ccc(NC(=O)C(c2ccc(Cl)cc2)C(C)C)cn1 (stereo not given)	-12%	7	-53%	1.5µM*	u	-8
N#Cc1ccc(CN2CCCC3(CCNCC3)C2)cc1	2%	x	x	x	x	x
O=C(COC(=O)CNS(=O)(=O)c1ccc(Cl)cc1)NC1CCCCC1	x	x	x	0%	20%	x
CSc1ccccc1C(=O)C1CCCN(C(=O)c2cc(C(C)C)no2)C1 (stereo not given)	2%	-1	-56%	-1%	-8%	27
COc1ccc(CCCC(=O)N/N=C/c2cccc(OC)c2O)cc1C	14%	28*	-10%	35%	-19%	52*
COC(=O)c1ccc(CN2CCC(Oc3cccc(C(=O)N4CCOCC4)c3)CC2)cc1	x	11	-3%	-1%	0%	1
CCCCNC(=O)Nc1ccc(Br)cn1	4%	36*	-82%	47%	43%	31*
CCOCCCNc1ccc(-c2ccccc2)nn1	2%	27*	-9%	120%	23%	109*
